Hit rate of the full screen: of about 68,000 compounds, about 2,700 (4%) showed an effect of 50% or more. Many of the other results were omitted from the sample, so strong results are more common in it than they were.
Test system: Plasmodium berghei
Assay: Screen against P. berghei liver stage (PbLuc), transformed with Luciferase, at 2uM
Type: functional, HepG2
Conditions: tested at 2 uM

Row | Compound | INHIBITION
1 | O=C1CC(c2ccc(O)cc2)c2sc(C(=O)O)c(-c3ccccc3)c2N1 (centres undefined) | 20.4%
2 | O=C1CC(NS(=O)(=O)c2ccc(Cl)cc2)CN1 (centres undefined) | 87.53%
3 | Cc1nc(C)n(CC2CN(CCCc3ccccc3)CCO2)n1 (centres undefined) | 40.72%
4 | COc1ccc(C(C)N2CCN(Cc3nccn3C)CC2)cc1Cl (centres undefined) | 18.31%
5 | Cc1nccn1CCN1C(=O)CC2(CCCC2)CC1=O | -50.2%
6 | CCc1nc2ccccc2c(=O)n1CC1(O)CCN(CC(=O)OC)CC1 | 28.64%
7 | Nc1cc(CCC2CN(Cc3ccc4cc[nH]c4c3)CCO2)ccn1 (centres undefined) | 52.69%
8 | COc1ccc([C@@H]2CN(Cc3ccncc3)C[C@H]2c2cc[nH]n2)cc1 | -128.75%
9 | c1ccc(COC[C@H]2CC[C@H]3[C@H](CCN3Cc3ccccn3)O2)nc1 | 4.54%
10 | Cc1cnc(CCNc2cccc(CC3CCCNC3)n2)s1 (centres undefined) | 23.7%
11 | Cc1ccc(CNCC2CNc3cc(C)nn3C2)cn1 (centres undefined) | 4.19%
12 | O=C(Nc1cnn(COc2ccc(F)cc2Cl)c1)C1CC1 | 25.24%
13 | COC(=O)c1cc(C(=O)N2CCCCCC2)n(-c2ccccc2)n1 | 63.95%
14 | O=C(NCCn1ccnc1)N1CCCC1c1ccncc1 (centres undefined) | 53.33%
15 | O=C(c1ccncc1F)N1CC2CC1(C(=O)N1CCCC1)C2 | 33.14%
16 | Cc1nnc(C(C)N(C)Cc2c(C)nn(-c3ccccc3C)c2C)o1 (centres undefined) | 29.39%
17 | O=C1NCCCCC1NC(=O)N1CCCc2ccccc21 (centres undefined) | 12.66%
18 | Cc1cnc(CNC(=O)[C@@]23CCO[C@@H]2CCNC3)cn1 | 62.6%
19 | CC(C)c1nn(C)c(N(C)C)c1CNCC(O)c1ccccc1F (centres undefined) | 78.51%
20 | O=C(O)c1cc(S(=O)(=O)Nc2ccc(F)cc2F)cc2c1OCCO2 | -29.54%
21 | Cc1cc(NC(=O)NC2CCCc3c2cnn3CCO)n(C)n1 (centres undefined) | 32.55%
22 | Cc1ccc(S(=O)(=O)NC(C)C#N)cc1Br (centres undefined) | -29.94%
23 | Cc1cc(C(=O)NCc2c(C)nn(C)c2C)nc(N2CCOCC2)n1 | -68.8%

Row | Compound | INHIBITION
24 | Cn1cc(N2CCC(NC(=O)c3c(F)cccc3F)C2=O)cn1 (centres undefined) | 31.98%
25 | CCOC(=O)C1CCN(C(=O)CN2CCCC2c2ccccc2C)CC1 (centres undefined) | -16.19%
26 | CCN1CC2(CNCCN(C(=O)Nc3ccccc3)C2)CC1=O (centres undefined) | 17.77%
27 | Cc1nc(C(C)C)sc1C(=O)NCCSc1ccccn1 | -103.61%
28 | CCN(C(=O)c1cc(C)nc2ccccc12)C1CC(=O)NC1=O (centres undefined) | 10.93%
29 | CSc1ccc(C(=O)C2CCCN(C(=O)Cn3cnnn3)C2)cc1 (centres undefined) | 41.68%
30 | CCn1ncc2c1CCCC2NCc1ccc(OC)c(F)c1 (centres undefined) | 57.81%
31 | N#CCSCC(=O)NCC1CCCCC1 | -64.85%
32 | CN(C)CC(=O)N1CCC2(CC(=O)N(c3cccc(C#N)c3)C2)C1 (centres undefined) | -3.08%
33 | O=C(NC1CC1)[C@H]1C[C@H]2OCC[C@H]2N(Cc2ccc3ccccc3n2)C1 | 0.91%
34 | COc1cc(Cl)ccc1C(=O)NCc1n[nH]c(C)n1 | 29.39%
35 | Cc1cnc2c(S(=O)(=O)NC3CCS(=O)(=O)C3)cccc2c1 (centres undefined) | -15.28%
36 | COc1ccc(C(=O)N2C[C@@H](C(=O)O)[C@H](c3ccccc3C)C2)c(O)c1 | -43.72%
37 | Cc1oncc1C(=O)N1CC[C@H]2C[C@H](c3ccncn3)O[C@@H]2C1 | 52.34%
38 | C[C@H]1CN(C(=O)c2cccc(F)c2Cl)CCN1S(C)(=O)=O | -33.29%
39 | CCn1c(C)nnc1SCCNC(=O)c1cnc(C(C)(C)C)nc1O | 3.86%
40 | Fc1ccccc1Sc1ccccc1CNC1=NCCN1 | -39.75%
41 | Cc1ccc(CC(=O)N2CCCC(c3cc(C(N)=O)[nH]n3)C2)cn1 (centres undefined) | 14.53%
42 | O=C(NC1CC1)[C@H]1C[C@H]2OCC[C@H]2N(CC2CC2)C1 | 28.49%
43 | Cc1ccccc1CCCN1CCS(=O)(=O)CC1C (centres undefined) | -31.95%
44 | CCCC1COCCN1Cc1ccc(NC(C)=O)cc1 (centres undefined) | 48.17%
45 | CC(CCN(C)C)NC(=O)c1cccc(C(F)(F)F)c1F (centres undefined) | 52.38%
46 | Cc1ncc2c(n1)CN(CC(=O)Nc1ccncc1)CC2 | -63.75%

Row | Compound | INHIBITION
47 | CC(=O)N[C@@H]1CN(Cc2ccccc2C#N)C[C@H]1c1ccc(C)cc1 | 28.19%
48 | c1ccc(Cn2cc3c(n2)C(CNCC2CCOCC2)OCC3)nc1 (centres undefined) | 26.66%
49 | Cc1nc(CN2CCCC(NCCc3ccccc3Cl)C2)no1 (centres undefined) | 56.67%
50 | COc1ccc2c(ccn2CCC(=O)NCc2ccc(C(=O)O)cc2)c1 | 42.94%
51 | Cc1ccc(CC(=O)N2CCCC(n3ccnc3C(C)C)C2)cn1 (centres undefined) | 28.65%
52 | Cc1noc([C@H]2C[C@H]3OCC[C@H]3N(Cc3cccs3)C2)n1 | -27.21%
53 | Cc1cccc(OCCCNC(=O)NC(C)c2nncn2C)c1 (centres undefined) | -7.01%
54 | CC(C)C(NC(=O)c1ccc(Cl)cc1Cl)C(=O)Nc1ccn(C)n1 (centres undefined) | 42.76%
55 | Cc1cc(C)n(C2CCCN(C(=O)CCNc3ncccn3)C2)n1 (centres undefined) | 70.27%
56 | CC(C)N(C(=O)CCc1cccc(F)c1)C1CCOCC1 | -7.16%
57 | OC1(Cn2ccc3ncccc32)CCN(Cc2ccccn2)CC1 | 7.86%
58 | Cc1nc([C@H]2C[C@@H]3CCN(Cc4scnc4C)C[C@H]3O2)no1 | 40.64%
59 | CS(=O)(=O)NC1CCCN(Cc2ccc(OCc3ccccn3)cc2)C1 (centres undefined) | 10.63%
60 | Cc1ccc2c(c1)C(=O)NCC1(CCN(C(=O)c3sccc3C)CC1)O2 | 46.15%
61 | COCC(NC(=O)c1cc(NC(C)=O)ccc1Cl)c1ccccn1 (centres undefined) | 29.13%
62 | Cc1ccc(N2CCOC(C)(C(=O)N(C)C)C2)nn1 (centres undefined) | 39.07%
63 | CN(Cc1ccco1)[C@@H]1CN(C(=O)c2ccnnc2)[C@@H]2CCCO[C@H]12 | 7.08%
64 | COc1ccnc(N2CCN(C(=O)COCC(F)(F)F)CC2)n1 | 4.19%
65 | CCc1noc(C(C)N(C)CC(=O)Nc2c(C)cccc2C)n1 (centres undefined) | 32.81%
66 | CC(=O)Nc1ccc(/C=C/c2ncc(C(=O)O)s2)cc1 | 69.71%
67 | COCCN1CCC2(CCC1=O)CN(c1ccnc(SC)n1)CCN2C (centres undefined) | 1.85%
68 | CCN(C)C[C@@H]1CN(Cc2cccc(Cl)c2)C[C@@H]1CO | 38.97%
69 | Cc1ccccc1CN1CCCC1c1cccc(Nc2nccs2)n1 (centres undefined) | 15.61%

From ChEMBL document CHEMBL4513216, “Probing the Open Global Health Chemical Diversity Library for Multistage-Active Starting Points for Next-Generation Antimalarials” (ACS Infect Dis, 2020)
